Among the data in paper PMC7862700, “An all-to-all approach to the identification of sequence-specific readers for epigenetic DNA modifications on cytosine” are binding signal values, retold here.

What all share (test): DAPPL (digital affinity profiling via proximity ligation, sequencing); 10 mM Tris-HCl pH 7.5, 50 mM NaCl, 1 mM DTT, 4% glycerol, room temperature, 30 min; GST-TFs on glutathione beads, 16-mer random dsDNA library, 0.1% formaldehyde crosslink after washing; high values mean tight binding
Settings in all cases: protein: recombinant; tags: N-terminal GST; dsDNA, one strand shown

The target of one assay is T1, ELK1 (Homo sapiens, UniProt P19419 1-428).
T1 sequence: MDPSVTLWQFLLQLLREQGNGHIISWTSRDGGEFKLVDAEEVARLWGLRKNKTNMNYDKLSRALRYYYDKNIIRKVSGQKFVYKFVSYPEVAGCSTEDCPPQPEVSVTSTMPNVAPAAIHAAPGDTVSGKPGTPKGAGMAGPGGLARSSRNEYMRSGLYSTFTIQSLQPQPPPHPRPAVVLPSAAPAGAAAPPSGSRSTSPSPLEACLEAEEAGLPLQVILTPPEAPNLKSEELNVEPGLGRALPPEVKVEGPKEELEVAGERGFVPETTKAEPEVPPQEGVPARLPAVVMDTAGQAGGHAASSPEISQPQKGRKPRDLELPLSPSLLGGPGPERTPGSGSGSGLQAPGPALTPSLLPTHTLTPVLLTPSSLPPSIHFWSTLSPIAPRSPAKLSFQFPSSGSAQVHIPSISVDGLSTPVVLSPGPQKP
The method in brief:
(§1)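 GST fusions of human transcription factors were expressed in yeast and captured with glutathione beads. Once given DNA barcodes and pooled alongside a tag-only sample, they were incubated for 30 min at room temperature with 200 nmole of a random double-stranded 16-mer DNA library in Tris/NaCl/DTT/glycerol buffer, then washed, crosslinked (0.1% formaldehyde), proximity-ligated, PCR-amplified and sequenced on an Illumina NextSeq500. The binding signal of each hexamer is its read frequency for a factor divided by its frequency for the tag-only sample.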

The next assay concerns the target T2, GABPA (Homo sapiens, UniProt Q06546 1-454).
T2 sequence: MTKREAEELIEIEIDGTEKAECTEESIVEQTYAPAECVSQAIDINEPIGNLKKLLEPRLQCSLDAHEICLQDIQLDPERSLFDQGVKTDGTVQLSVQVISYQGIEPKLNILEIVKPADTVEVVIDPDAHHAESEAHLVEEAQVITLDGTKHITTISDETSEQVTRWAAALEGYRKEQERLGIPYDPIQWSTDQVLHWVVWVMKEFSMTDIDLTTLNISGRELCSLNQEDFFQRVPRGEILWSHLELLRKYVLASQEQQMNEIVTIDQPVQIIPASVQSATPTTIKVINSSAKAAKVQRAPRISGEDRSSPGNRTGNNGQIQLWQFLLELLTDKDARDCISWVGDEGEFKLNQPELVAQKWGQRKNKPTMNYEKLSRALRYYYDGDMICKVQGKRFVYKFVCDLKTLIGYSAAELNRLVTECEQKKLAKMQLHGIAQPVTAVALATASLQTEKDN
The method in brief:
as §1

For another assay, the target named is ELF1 (Homo sapiens, UniProt P32519 1-619). The method in brief: as §1
The target of another assay is SPI1 (Homo sapiens, UniProt P17947 1-270). The method in brief:
as §1

The target of a further assay is ETV5 (Homo sapiens, UniProt P41161 1-510). The method in brief:
as §1

Another assay deals with ELF4 (Homo sapiens, UniProt Q99607 1-663). The method in brief:
as §1

The target in another assay is T3, ELK4 (Homo sapiens, UniProt P28324-2 1-405).
T3 sequence: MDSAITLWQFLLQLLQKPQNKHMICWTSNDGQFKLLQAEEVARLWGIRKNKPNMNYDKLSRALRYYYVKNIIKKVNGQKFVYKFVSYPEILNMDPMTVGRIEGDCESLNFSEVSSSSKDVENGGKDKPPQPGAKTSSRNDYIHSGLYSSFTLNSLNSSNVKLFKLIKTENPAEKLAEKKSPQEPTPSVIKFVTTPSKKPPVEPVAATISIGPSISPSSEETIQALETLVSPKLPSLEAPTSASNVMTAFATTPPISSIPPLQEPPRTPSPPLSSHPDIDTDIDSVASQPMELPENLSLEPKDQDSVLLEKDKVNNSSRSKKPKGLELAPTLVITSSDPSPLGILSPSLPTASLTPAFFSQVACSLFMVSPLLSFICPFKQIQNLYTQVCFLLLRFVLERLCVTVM
The method in brief: as §1

A further assay addresses T4, ELF3 (Homo sapiens, UniProt P78545 1-371).
T4 sequence: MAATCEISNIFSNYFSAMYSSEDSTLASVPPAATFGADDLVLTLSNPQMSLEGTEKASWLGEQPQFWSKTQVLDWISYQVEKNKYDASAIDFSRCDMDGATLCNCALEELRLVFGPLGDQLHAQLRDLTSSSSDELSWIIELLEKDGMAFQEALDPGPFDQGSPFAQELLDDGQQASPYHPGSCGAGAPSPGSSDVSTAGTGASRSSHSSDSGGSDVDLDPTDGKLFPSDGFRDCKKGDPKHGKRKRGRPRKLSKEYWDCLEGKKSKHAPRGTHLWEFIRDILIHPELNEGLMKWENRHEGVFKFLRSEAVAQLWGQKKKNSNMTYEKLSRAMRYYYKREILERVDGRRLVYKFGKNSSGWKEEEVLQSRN
The method in brief:
as §1

A further assay addresses ETV1 (Homo sapiens, UniProt P50549 1-477). The method in brief: as §1
Another assay concerns the target T5, ERF (Homo sapiens, UniProt P50548 1-548).
T5 sequence: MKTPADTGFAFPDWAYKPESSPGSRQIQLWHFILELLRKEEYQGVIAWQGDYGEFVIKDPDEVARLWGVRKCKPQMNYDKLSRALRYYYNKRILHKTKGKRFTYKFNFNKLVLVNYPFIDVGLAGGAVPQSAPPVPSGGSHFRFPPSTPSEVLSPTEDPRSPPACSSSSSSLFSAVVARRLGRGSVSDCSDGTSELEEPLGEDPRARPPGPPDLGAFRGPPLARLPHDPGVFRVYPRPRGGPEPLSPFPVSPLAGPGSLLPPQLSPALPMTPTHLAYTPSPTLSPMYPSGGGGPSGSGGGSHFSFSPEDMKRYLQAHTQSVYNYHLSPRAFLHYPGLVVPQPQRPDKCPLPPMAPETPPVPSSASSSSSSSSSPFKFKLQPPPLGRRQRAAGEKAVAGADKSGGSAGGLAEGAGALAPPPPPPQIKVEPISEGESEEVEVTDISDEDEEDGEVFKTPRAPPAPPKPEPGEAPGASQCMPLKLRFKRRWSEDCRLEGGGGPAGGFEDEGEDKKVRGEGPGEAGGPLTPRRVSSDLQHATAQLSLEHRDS
The method in brief:
as §1

The target of the next assay is T6, ETV3L (Homo sapiens, UniProt Q6ZN32 1-361).
T6 sequence: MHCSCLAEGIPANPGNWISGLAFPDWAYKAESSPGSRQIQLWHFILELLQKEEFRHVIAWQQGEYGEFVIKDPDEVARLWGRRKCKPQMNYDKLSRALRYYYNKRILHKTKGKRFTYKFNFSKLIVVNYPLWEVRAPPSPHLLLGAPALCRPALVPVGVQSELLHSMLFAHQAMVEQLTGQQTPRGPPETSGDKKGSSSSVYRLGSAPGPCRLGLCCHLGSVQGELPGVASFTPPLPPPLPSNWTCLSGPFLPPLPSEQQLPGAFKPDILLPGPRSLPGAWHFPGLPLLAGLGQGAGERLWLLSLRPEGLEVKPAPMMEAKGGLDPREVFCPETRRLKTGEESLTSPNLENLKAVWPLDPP
The method in brief:
as §1

For a further assay, the target named is T7, ETV3 (Homo sapiens, UniProt P41162-2 1-143).
T7 sequence: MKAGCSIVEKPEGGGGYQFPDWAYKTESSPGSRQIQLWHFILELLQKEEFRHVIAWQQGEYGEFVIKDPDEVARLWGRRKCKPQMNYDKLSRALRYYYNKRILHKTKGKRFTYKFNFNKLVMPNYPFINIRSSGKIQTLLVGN
The method in brief: as §1

The target of a further assay is ETV6 (Homo sapiens, UniProt P41212 1-452). The method in brief: as §1
Another assay addresses T8, ERG (Homo sapiens, UniProt P11308 1-479).
T8 sequence: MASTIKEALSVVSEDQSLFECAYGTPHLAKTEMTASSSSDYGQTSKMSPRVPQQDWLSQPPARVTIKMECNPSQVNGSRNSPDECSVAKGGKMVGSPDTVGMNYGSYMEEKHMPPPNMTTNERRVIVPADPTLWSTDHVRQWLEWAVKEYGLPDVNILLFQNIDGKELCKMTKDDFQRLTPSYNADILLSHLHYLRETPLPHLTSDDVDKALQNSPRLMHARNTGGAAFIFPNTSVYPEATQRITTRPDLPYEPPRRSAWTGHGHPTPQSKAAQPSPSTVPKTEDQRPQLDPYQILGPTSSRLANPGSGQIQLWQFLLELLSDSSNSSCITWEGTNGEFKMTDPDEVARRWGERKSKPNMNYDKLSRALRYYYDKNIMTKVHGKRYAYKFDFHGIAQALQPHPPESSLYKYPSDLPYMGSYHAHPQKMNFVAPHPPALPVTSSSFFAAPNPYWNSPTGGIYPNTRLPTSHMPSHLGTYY
The method in brief:
as §1

The target in another assay is T9, EHF (Homo sapiens, UniProt Q9NZC4 1-300).
T9 sequence: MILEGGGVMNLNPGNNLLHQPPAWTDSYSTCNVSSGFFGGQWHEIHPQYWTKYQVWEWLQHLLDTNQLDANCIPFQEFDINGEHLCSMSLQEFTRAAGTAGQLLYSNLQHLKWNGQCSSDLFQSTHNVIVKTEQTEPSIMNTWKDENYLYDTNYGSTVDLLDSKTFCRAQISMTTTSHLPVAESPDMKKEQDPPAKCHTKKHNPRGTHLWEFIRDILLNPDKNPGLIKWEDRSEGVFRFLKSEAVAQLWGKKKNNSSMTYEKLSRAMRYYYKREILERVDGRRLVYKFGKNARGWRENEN
The method in brief: as §1

The target in the next assay is SPIB (Homo sapiens, UniProt Q01892 1-262). The method in brief: as §1
The target of another assay is T10, FEV (Homo sapiens, UniProt Q99581 1-238).
T10 sequence: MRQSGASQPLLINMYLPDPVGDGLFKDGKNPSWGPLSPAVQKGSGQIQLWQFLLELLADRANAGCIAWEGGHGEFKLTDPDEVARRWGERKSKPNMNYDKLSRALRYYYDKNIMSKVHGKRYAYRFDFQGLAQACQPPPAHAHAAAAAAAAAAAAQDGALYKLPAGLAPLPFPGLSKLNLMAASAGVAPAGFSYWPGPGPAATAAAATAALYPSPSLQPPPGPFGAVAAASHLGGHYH
The method in brief:
as §1

In another assay the target is T11, ETS2 (Homo sapiens, UniProt P15036 1-469).
T11 sequence: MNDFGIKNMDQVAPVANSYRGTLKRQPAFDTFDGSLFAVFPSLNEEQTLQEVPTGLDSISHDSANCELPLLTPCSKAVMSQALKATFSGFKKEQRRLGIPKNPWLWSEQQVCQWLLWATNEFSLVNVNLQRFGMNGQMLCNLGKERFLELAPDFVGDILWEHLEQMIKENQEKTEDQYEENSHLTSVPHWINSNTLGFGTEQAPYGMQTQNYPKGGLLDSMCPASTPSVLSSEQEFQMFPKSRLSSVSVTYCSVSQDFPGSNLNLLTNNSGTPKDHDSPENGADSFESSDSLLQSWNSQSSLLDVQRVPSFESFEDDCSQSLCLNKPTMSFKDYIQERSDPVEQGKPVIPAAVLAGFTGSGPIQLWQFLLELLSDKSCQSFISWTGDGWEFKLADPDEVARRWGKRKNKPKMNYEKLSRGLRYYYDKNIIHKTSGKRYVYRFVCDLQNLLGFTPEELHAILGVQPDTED
The method in brief: as §1

Chain of ELF4 (Q99607 whole entry): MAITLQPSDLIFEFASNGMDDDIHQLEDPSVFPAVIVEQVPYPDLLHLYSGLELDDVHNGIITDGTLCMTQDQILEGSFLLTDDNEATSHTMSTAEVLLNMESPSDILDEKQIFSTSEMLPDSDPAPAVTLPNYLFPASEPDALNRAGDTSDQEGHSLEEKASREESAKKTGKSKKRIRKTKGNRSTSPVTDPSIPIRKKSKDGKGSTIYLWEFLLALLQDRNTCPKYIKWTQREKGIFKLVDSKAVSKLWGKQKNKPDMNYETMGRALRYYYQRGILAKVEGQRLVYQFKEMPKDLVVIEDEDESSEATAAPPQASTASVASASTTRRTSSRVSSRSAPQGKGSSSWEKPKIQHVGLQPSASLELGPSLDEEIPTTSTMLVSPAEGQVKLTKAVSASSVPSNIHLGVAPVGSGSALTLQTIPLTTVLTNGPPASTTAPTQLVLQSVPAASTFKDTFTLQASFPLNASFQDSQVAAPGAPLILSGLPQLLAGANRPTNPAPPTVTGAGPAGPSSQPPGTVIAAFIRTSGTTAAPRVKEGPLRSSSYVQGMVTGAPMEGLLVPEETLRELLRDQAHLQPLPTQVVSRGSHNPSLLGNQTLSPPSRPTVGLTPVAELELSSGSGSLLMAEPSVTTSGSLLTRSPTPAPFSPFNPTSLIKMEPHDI
Chain of ETV5 (P41161 whole entry): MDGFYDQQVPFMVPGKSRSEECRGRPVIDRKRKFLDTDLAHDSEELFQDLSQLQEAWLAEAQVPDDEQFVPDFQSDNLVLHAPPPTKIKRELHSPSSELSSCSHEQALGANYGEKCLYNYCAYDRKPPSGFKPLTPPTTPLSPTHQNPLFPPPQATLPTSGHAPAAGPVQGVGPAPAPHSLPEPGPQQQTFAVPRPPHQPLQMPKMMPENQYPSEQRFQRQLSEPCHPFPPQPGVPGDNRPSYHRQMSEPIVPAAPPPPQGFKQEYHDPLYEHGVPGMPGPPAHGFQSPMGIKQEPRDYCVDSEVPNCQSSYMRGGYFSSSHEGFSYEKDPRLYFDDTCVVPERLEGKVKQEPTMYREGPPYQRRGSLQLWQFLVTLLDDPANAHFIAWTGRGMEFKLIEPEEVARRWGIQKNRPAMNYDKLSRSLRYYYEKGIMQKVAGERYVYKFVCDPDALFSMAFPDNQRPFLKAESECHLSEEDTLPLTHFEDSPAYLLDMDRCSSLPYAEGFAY
Chain of ELF1 (P32519 whole entry): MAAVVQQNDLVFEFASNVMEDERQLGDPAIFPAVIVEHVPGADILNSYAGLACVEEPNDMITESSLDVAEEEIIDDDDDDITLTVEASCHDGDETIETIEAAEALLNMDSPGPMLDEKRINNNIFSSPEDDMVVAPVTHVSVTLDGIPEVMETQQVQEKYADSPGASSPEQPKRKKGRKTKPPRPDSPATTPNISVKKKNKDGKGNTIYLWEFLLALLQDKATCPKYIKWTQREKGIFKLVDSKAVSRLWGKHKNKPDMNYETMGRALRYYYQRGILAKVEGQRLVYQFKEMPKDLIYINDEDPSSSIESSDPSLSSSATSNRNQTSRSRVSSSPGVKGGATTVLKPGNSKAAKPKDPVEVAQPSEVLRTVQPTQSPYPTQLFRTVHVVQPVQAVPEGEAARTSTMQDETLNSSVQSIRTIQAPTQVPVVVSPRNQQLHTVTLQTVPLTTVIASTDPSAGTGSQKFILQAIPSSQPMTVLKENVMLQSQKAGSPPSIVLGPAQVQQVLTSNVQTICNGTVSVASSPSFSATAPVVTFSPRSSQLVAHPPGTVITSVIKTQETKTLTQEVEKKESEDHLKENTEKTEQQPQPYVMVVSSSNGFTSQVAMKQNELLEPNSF
Chain of ETV6 (P41212 whole entry): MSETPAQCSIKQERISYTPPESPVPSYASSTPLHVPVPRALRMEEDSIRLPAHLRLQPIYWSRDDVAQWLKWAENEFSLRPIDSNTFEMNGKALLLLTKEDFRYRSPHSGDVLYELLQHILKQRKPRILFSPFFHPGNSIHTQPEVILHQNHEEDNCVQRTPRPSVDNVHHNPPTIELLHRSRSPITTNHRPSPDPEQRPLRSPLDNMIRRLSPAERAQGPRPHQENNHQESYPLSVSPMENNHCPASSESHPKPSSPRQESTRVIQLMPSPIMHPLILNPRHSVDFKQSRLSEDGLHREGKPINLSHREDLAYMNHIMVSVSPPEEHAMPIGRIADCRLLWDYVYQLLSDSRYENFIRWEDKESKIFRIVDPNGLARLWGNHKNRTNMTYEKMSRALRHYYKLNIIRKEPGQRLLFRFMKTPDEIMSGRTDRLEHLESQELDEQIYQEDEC
Chain of ETV1 (P50549 whole entry): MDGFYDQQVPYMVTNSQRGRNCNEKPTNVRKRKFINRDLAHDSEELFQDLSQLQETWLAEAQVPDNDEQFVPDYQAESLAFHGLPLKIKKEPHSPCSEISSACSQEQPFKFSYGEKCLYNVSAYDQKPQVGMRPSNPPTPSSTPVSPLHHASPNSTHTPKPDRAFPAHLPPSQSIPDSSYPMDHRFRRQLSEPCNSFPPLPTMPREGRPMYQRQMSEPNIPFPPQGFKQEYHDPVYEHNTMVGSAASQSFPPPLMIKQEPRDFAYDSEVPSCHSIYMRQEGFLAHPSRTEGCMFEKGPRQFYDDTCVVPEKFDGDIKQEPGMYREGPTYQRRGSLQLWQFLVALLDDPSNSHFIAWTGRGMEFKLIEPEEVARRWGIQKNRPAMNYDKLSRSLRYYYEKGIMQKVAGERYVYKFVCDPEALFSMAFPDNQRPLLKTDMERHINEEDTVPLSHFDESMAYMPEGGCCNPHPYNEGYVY
Chain of SPIB (Q01892 whole entry): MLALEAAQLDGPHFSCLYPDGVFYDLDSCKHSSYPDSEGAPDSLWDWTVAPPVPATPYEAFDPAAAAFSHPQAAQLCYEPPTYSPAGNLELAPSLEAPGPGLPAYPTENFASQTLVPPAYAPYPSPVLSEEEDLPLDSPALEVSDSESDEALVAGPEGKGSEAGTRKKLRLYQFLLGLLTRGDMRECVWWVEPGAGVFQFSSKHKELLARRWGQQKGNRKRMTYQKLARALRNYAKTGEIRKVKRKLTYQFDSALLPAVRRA

Turning to GCAAAC, the binding signal in the assay with ELK1 was 1.03 fold enrichment (6-mer frequency, TF over GST control); in the assay with GABPA, 1.01 fold enrichment (6-mer frequency, TF over GST control); in the assay with ELF1, 1.01 fold enrichment (6-mer frequency, TF over GST control); with SPI1, 1.07 fold enrichment (6-mer frequency, TF over GST control); in the assay with ETV5, 1.01 fold enrichment (6-mer frequency, TF over GST control); with ELF4, 1.06 fold enrichment (6-mer frequency, TF over GST control). Also, the binding signal is 1.02 fold enrichment (6-mer frequency, TF over GST control) with ELK4; 1.13 fold enrichment (6-mer frequency, TF over GST control) with ELF3; 1.03 fold enrichment (6-mer frequency, TF over GST control) in the assay with ETV1; 1.01 fold enrichment (6-mer frequency, TF over GST control) with ERF; 1.05 fold enrichment (6-mer frequency, TF over GST control) with ETV3L; 1.04 fold enrichment (6-mer frequency, TF over GST control) in the assay with ETV3. The binding signal with ETV6 is 1.06 fold enrichment (6-mer frequency, TF over GST control).

For CACCGG, the binding signal is 1.16 fold enrichment (6-mer frequency, TF over GST control) with ELK1; 1.04 fold enrichment (6-mer frequency, TF over GST control) with GABPA; 1.27 fold enrichment (6-mer frequency, TF over GST control) with ERG; 1.09 fold enrichment (6-mer frequency, TF over GST control) with ELF1; 1.13 fold enrichment (6-mer frequency, TF over GST control) in the assay with EHF; 1.08 fold enrichment (6-mer frequency, TF over GST control) with SPI1. Also, the binding signal with SPIB is 1.16 fold enrichment (6-mer frequency, TF over GST control); with FEV, 1.75 fold enrichment (6-mer frequency, TF over GST control); in the assay with ETV5 it was 1.21 fold enrichment (6-mer frequency, TF over GST control); with ELF4, 1.16 fold enrichment (6-mer frequency, TF over GST control); with ELK4 it was 1.05 fold enrichment (6-mer frequency, TF over GST control); with ELF3, 1.17 fold enrichment (6-mer frequency, TF over GST control). The binding signal is 1.21 fold enrichment (6-mer frequency, TF over GST control) with ETV1; 1.08 fold enrichment (6-mer frequency, TF over GST control) with ERF; 1.14 fold enrichment (6-mer frequency, TF over GST control) in the assay with ETV3L; 1.17 fold enrichment (6-mer frequency, TF over GST control) in the assay with ETS2; 1.14 fold enrichment (6-mer frequency, TF over GST control) in the assay with ETV3; 1.09 fold enrichment (6-mer frequency, TF over GST control) with ETV6.
